The record followed here is PubChem BioAssay (NCATS).

Experiment [1] deals with Lysosomal acid glucosylceramidase (Homo sapiens) (UniProt P04062). The experiment can be described thus: Glucocerebrosidase-p2 (AID 348; in the data active means potency below about 10 µM; further: potency means the concentration at half of the fitted maximal effect). Particulars: purified GBA, blue fluorogenic substrate, 40 min. In short, it runs like this:
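Normal human glucocerebrosidase (0.2 nM) with blue fluorogenic substrate (80 uM final) in citrate/phosphate pH 5.9 with 10mM sodium taurocholate, 0.01% tween-20; 40 min RT, NaOH/glycine stop; fluorescence Ex 365/Em 440; AC50 from a titration from 0.6 nM upwards.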

Experiment [2] can be described thus: AP1 Signaling Pathway (AID 357). Further: on the % scale 0 is the no-effect control and ±100 the full control effect. The conditions noted are these: ME-180 AP-1-bla reporter, EGF-induced, beta-lactamase ratio, 5 h; at 7.69 µM (top of the series) unless noted. In short, it runs like this: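 In this screen, ME-180 cells in Opti-MEM with 0.5% dialyzed FBS received EC50 EGF and compound titrations for 5 h. AP-1 reporter beta-lactamase was detected via CCF4 ratio, giving AC50 for positive and negative modulators.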

Experiment [3] concerns the target Cytochrome P450 1A2 (Homo sapiens) (UniProt P05177). Nature of the experiment: p450-cyp1a2 (AID 410; calls by dose curve; further: potency means the concentration at half of the fitted maximal effect;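 on activity change, negative = inhibition: -100% = full effect of reference inhibitor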). The conditions noted are these: recombinant CYP1A2, luciferin-ME demethylation, luminescence; series mostly up to 57 µM. The method in brief:
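20nM CYP1A2, 100uM Luciferin-ME (=Km), 100mM KPO4; cpd 10 min RT; +NADPH regen, 60 min RT; stop/detect 20 min; luminescence. Normalized to furafylline 57 uM = full inhibition.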

Experiment [4] in a line: NFAT Signaling Pathway (AID 444).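 Further: carbachol stimulus at about its EC50 of 1 µM final; on the % scale 0 is the no-effect control and ±100 the full control effect.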 The conditions noted are these: Jurkat NFAT-bla M1, carbachol, beta-lactamase ratio, 5 h; at 7.69 µM (top of the series) unless noted. The method in brief:
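Jurkat cells carrying an NFAT-driven β-lactamase reporter and co-transfected muscarinic M1 receptor were treated with compound plus carbachol (1 uM final, an EC50 level) for 5 h at 37 °C. CCF4 loading followed for 1 h at RT; 460/530 nm ratio gave %activity.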

Experiment [5] in a line: Stat Signaling Pathway (AID 446).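 Further: ME-180 cervical cancer cells given 40 pM IL-6 alongside compound; SIE-controlled beta-lactamase reporter measured as 460/530 nm FRET emission ratio; on the % scale 0 is the no-effect control and ±100 the full control effect.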 Particulars: ME-180 SIE beta-lactamase reporter, IL-6 stimulated, 5 h; at 7.69 µM (top of the series) unless noted. In short, it runs like this: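 Emission at 460 and 530 nm (excitation 405 nm) reports SIE-controlled beta-lactamase in ME-180 cells. Cells received compound with 40 pM IL-6 for 5 hrs at 37 C; data scaled between 300 pM IL-6 and 125 nM JAK-inhibitor controls.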

For experiment [6], the target named is Glucocorticoid receptor (Homo sapiens) (UniProt P04150). The experiment can be described thus: GR-EFC Redistribution (AID 451; calls by dose curve; further: potency means the concentration at half of the fitted maximal effect). The conditions noted are these: CHO-K1 GR-EFC translocation, beta-gal luminescence, 2 h. In short, it runs like this:
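CHO-K1 cells stably expressing nuclear-localized β-gal enzyme acceptor and GR fused C-terminally to the enzyme donor fragment; ligand-driven nuclear translocation restores β-gal by complementation. Compounds titrated up to 46 uM final, 2 h at 37 °C; luminescence read.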

The target of experiment [7] is Mitogen-activated protein kinase 10 (Mus musculus) (UniProt Q61831). Nature of the experiment: JNK3 AlphaScreen Assay (AID 530).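 Further: kinase came from lysate of stimulated human HepG2 cells; on the % scale 0 is the no-effect control and ±100 the full control effect.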 The conditions noted are these: JNK3 lysate, c-Jun phosphorylation; series mostly up to 57.1 µM. In short, it runs like this: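 Biotinylated GST-cJun(1-79) served as substrate for JNK3 in HepG2 lysates stimulated with IL-1beta and TNF-alpha. ATP was 10 uM final, pH 7.6. Ser73 phosphorylation was quantified by AlphaScreen (680 nm excitation).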

Experiment [8] has as its target Cytochrome P450 3A4 (Homo sapiens) (UniProt P08684). Nature of the experiment: qHTS Assay for Activators of Cytochrome P450 3A4 (AID 885; active means well fitted curve in the direction sought with a large enough effect; an effect the other way counts as inactive or inconclusive; further: nearly all actives have a fitted effect of over 65% in size). Particulars: recombinant CYP3A4, Luciferin-PPXE luminescence, 60 min; series mostly up to 57.1 µM. In short, it runs like this:
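Activators are scored by enhanced luminescence from CYP3A4 conversion of luciferin-PPXE (25uM, equal to KM) to luciferin, after 60 min at RT with an NADPH-regenerating system.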
A general note: In qHTS, concentration-response curves come from the screen itself.

The target of experiment [9] is Cytochrome P450 2D6 (Homo sapiens) (UniProt P10635). The experiment can be described thus: qHTS Assay for Inhibitors and Substrates of Cytochrome P450 2D6 (AID 891; active means well fitted curve in the direction sought with a large enough effect; an effect the other way counts as inactive or inconclusive; further: potency means the concentration at half of the fitted maximal effect; nearly all actives have a fitted effect of over 60% in size). The conditions noted are these: recombinant CYP2D6, luciferin-ME EGE luminescence; series mostly up to 57.1 µM. The method in brief:
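Luminescent read-out of luciferin formed by 5 nM human CYP2D6 demethylating 30 uM Luciferin-ME EGE (Km level) over 60 min at room temperature after NADPH regeneration addition. Data normalized to full inhibition by 1.43 uM quinidine.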

The nature of experiment [10]: Confirmation and Secondary Assay for Modulators of Hemoglobin Beta Chain Splicing at IVS2 654 locus (AID 910; active means well fitted curve in the direction sought with a large enough effect; an effect the other way counts as inactive or inconclusive; further: % of control where 0% means no effect). Particulars: HeLa EGFP-654 splicing reporter, GFP fluorescence, 48 h; series mostly up to 38.3 µM. The method in brief:
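HeLa cells stably carrying EGFP interrupted by mutant beta-globin IVS2-654 intron (CMV-driven) were treated with compound for 2 days at 37C; corrected splicing was scored as total peak GFP intensity per well (488 nm excitation, 500-520 nm emission).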

Experiment [11] in a line: Confirmation and Secondary Assay for Modulators of Hemoglobin Beta Chain Splicing at IVS2 705 locus (AID 930; active means well fitted curve in the direction sought with a large enough effect; an effect the other way counts as inactive or inconclusive;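 further: HeLa cells stably expressing the EGFP-705 splicing reporter; GFP fluorescence per well restored by corrected splicing of the IVS2-705 intron in EGFP; % of control where 0% means no effect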). Particulars: HeLa EGFP-705 splicing reporter, GFP fluorescence, 48 h; series mostly up to 38.3 µM. The method in brief: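 Read-out: total peak GFP fluorescence per well (488 nm excitation, 500-520 nm emission) by laser-scanning cytometry. Cells: HeLa EGFP-705 splicing reporter, 2 days compound exposure in Optimem/2% FCS.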

Experiment [12] in a line: qHTS Assay for Lipid Storage Modulators (AID 1519; calls by dose curve). Particulars: Drosophila S3 cells, BODIPY lipid droplet/cell ratio, laser cytometry, cells loaded with oleic acid; for activity change, negative = inhibition: at 57.5 µM (top of the series). The method in brief: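 Cells seeded at 5,000 per well were treated with compounds over a concentration series and loaded with oleic acid (400 uM, as added). Lipid droplet fluorescence (488 nm excitation, 500-530 nm channel) was read by laser-scanning cytometry and normalized to 20 uM Triacsin C.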

For experiment [13], the target named is Ubiquitin carboxyl-terminal hydrolase 1 (Homo sapiens) (UniProt O94782). The experiment can be described thus: Inhibitors of USP1/UAF1: Pilot qHTS (AID 504865; active means well fitted curve in the direction sought with a large enough effect; an effect the other way counts as inactive or inconclusive;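 further: rhodamine fluorescence freed from ubiquitin-rhodamine substrate followed over time; top concentration of the series differs between compounds; on the % scale 0 is the no-effect control and ±100 the full control effect; nearly all actives have a fitted effect of over 35% in size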). The conditions noted are these: purified USP1/UAF1, Ub-rhodamine cleavage fluorescence; series mostly up to 54.9 µM. In short, it runs like this: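 USP1/UAF1 complex (1nM) preincubated with compound 15 min at room temperature, then Ub-Rho substrate (150nM final) added. Fluorescence read kinetically at 480/540 nm, 6 reads every 60 seconds. Buffer: 50mM HEPES pH 7.8, 0.5mM EDTA, 0.1 mg/ml BSA, 1mM TCEP, 0.01% Tween-20.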

The target in experiment [14] is Glucocorticoid receptor (Homo sapiens) (UniProt P04150). Nature of the experiment: GR-GFP Redistribution (AID 450;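 active means compounds whose dose series gives a full or clear partial fitted curve of increased nuclear translocation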; further: potency means the concentration at half of the fitted maximal effect). Particulars: U2OS GR-GFP nuclear translocation, laser cytometry, 2 h.
For experiment [15], the target named is Cytochrome P450 2C19 (Homo sapiens) (UniProt P33261). The experiment can be described thus: qHTS Assay for Inhibitors and Substrates of Cytochrome P450 2C19 (AID 899; active means well fitted curve in the direction sought with a large enough effect; an effect the other way counts as inactive or inconclusive; further: potency means the concentration at half of the fitted maximal effect; nearly all actives have a fitted effect of over 60% in size). Particulars: recombinant CYP2C19, luciferin-H EGE luminescence; series mostly up to 57.1 µM. The method in brief:
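NADPH-dependent conversion of Luciferin-H EGE (10uM, at KM) by 5nM enzyme in 50mM KPO4, 60 min at 37C following 10 min compound preincubation. Stopped with luciferin detection buffer; luminescence read after 20 min.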

Experiment [16] concerns the target 3',5'-cyclic-AMP phosphodiesterase 4B (Homo sapiens) (UniProt Q07343). Nature of the experiment: qHTS Assay for Inhibitors of PDE-IV (AID 607; active means well fitted activation curve with a large enough effect in the main read-out, with a control signal flat, not every such curve was filed as active; further: % of control where 0% means no effect). The conditions noted are these: HEK293 ACTOne CNG channel cells, membrane potential fluorescence; series mostly up to 22.9 µM. In short, it runs like this:
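The readout is membrane depolarisation from a cAMP-sensing CNG channel, detected with a potential dye at ex 535/em 590. Cells were HEK293-derived (endogenous PDE-IV) at 1000 cells/well, titrated up to 22.9 uM final.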

A short description of experiment [17]: qHTS Assay for Identification of Small Molecule Agonists for Hypoxia Response Element Signaling Pathway (AID 914; active means well fitted activation curve with a large enough effect in the signal ratio, with a control signal flat, not every such curve was filed as active; the % refers to the signal ratio; further: % of control where 0% means no effect). Particulars: ME-180 (cervical carcinoma) HRE-bla reporter, beta-lactamase ratio, CoCl2, 17 h; activation: stronger effect = higher value. In short, it runs like this: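 HRE-bla ME-180 cells, overnight plating in Opti-MEM with 0.5% dialyzed FBS; cpd titration + EC50 CoCl2, 17 h, 37 degrees Celsius; CCF4 2.5 h RT; 460/530 nm ratio; AC50.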

Experiment [18] has as its target Cytochrome P450 3A4 (Homo sapiens) (UniProt P08684). The experiment can be described thus: qHTS Assay for Inhibitors and Substrates of Cytochrome P450 3A4 (AID 884; active means well fitted curve in the direction sought with a large enough effect; an effect the other way counts as inactive or inconclusive; further: potency means the concentration at half of the fitted maximal effect; nearly all actives have a fitted effect of over 50% in size). Particulars: recombinant CYP3A4, Luciferin-PPXE luminescence; series mostly up to 57.1 µM. In short, it runs like this: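 Luminescent readout of luciferin produced by CYP3A4 (20 nM) dealkylation of Luciferin-PPXE, 25 uM (its KM). NADPH-driven reaction ran 60 min at RT after 10 min compound preincubation; data scaled to 57 uM ketoconazole as 100% inhibition.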

The mark [19] stands for this setting: measured here: cell count channel max response.
The mark [20] stands for this setting: measured here: lipid channel max response.

Structures are written as SMILES. Records with an inconclusive call do not appear. The source made the active and inactive calls. Unless noted, the call rests on the fitted dose curve; in most records, active means well fitted curve in either direction with a large enough effect (not every such curve was filed as active); inconclusive means small, poorly fitted or top-dose-only effect, or another doubt; inactive means flat fitted curve, though single readings scatter.

Glucocorticoid receptor (Homo sapiens), sequence (P04150 whole entry, looked up, the tested form may be a part): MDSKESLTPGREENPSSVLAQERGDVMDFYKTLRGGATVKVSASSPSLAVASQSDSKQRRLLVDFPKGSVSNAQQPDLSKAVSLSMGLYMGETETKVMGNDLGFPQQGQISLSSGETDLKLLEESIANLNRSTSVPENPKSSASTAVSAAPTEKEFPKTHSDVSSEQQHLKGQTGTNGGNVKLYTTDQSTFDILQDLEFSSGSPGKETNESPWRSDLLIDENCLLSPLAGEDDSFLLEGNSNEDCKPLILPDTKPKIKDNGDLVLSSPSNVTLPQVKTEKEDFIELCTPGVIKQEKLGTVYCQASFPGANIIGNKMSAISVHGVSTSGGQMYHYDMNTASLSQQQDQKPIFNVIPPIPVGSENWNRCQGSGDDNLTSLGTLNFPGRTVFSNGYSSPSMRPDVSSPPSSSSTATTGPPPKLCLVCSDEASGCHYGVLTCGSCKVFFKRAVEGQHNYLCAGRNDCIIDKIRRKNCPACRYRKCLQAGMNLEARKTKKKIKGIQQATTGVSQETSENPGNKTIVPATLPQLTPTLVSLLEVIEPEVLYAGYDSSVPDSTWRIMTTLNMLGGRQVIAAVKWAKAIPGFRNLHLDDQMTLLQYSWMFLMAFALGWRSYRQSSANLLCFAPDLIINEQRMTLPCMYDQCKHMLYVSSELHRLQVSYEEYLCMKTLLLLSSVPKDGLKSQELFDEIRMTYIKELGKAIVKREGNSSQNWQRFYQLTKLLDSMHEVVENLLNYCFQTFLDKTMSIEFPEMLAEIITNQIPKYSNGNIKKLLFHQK
Cytochrome P450 1A2 (Homo sapiens), sequence (P05177 whole entry, looked up): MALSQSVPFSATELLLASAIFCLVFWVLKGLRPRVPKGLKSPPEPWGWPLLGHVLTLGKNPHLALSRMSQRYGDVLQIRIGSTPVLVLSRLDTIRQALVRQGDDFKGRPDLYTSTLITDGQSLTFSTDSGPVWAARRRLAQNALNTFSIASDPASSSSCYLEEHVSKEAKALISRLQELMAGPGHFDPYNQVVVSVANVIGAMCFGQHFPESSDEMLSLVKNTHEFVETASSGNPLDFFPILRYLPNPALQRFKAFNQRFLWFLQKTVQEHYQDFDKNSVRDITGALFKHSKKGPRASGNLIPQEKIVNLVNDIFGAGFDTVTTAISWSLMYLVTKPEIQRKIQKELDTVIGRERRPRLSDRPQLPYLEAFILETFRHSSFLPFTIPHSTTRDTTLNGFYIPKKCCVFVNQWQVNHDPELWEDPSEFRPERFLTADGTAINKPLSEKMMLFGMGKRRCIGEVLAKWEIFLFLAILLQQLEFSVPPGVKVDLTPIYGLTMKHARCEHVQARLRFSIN
3',5'-cyclic-AMP phosphodiesterase 4B (Homo sapiens), sequence (Q07343 whole entry, looked up): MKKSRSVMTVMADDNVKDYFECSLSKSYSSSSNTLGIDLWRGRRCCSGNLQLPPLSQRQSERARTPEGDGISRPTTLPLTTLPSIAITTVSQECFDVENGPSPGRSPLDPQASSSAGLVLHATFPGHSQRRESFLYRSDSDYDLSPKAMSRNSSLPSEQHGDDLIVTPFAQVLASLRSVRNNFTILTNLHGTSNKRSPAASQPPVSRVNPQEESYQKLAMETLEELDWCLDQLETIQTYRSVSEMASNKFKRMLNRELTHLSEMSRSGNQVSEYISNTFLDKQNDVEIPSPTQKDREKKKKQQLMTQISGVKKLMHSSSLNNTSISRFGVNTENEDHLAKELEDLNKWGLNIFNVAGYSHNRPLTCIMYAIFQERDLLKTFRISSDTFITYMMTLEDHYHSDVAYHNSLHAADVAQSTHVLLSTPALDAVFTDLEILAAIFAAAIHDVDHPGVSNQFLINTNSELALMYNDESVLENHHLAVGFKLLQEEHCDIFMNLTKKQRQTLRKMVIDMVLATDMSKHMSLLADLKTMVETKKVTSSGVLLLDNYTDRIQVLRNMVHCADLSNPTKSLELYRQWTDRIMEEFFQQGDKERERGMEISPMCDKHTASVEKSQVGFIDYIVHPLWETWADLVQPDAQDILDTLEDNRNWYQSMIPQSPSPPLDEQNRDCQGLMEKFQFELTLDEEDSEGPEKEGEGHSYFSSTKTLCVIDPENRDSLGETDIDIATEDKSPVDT
Lysosomal acid glucosylceramidase (Homo sapiens), sequence (P04062 whole entry, looked up): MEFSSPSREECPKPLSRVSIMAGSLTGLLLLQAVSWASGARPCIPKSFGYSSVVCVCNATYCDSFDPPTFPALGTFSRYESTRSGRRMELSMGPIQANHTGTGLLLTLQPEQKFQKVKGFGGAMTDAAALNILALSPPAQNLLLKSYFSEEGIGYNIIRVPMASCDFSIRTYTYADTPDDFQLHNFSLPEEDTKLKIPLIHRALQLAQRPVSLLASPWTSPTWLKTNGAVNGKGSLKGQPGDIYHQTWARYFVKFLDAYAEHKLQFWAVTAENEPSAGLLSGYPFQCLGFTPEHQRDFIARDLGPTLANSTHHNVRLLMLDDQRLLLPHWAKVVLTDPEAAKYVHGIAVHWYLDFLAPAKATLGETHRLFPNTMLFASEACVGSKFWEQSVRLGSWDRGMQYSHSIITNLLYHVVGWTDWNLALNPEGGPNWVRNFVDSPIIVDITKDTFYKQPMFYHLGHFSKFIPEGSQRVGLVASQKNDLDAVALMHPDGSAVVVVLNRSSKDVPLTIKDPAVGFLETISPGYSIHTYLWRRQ
Cytochrome P450 3A4 (Homo sapiens), sequence (P08684 whole entry, looked up): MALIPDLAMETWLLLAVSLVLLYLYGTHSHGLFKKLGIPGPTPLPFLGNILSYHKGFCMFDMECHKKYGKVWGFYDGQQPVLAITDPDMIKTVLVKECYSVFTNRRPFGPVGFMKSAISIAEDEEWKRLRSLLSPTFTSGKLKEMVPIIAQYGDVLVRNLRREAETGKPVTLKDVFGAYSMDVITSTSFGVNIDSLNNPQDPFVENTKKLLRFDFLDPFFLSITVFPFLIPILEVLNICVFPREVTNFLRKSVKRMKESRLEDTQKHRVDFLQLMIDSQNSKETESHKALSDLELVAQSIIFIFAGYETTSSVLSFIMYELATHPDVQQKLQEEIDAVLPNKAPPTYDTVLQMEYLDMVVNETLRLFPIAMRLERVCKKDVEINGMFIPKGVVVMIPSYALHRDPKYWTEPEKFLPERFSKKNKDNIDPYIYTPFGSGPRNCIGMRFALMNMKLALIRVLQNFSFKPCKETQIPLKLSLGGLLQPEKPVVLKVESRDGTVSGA
Cytochrome P450 2C19 (Homo sapiens), sequence (P33261 whole entry, looked up): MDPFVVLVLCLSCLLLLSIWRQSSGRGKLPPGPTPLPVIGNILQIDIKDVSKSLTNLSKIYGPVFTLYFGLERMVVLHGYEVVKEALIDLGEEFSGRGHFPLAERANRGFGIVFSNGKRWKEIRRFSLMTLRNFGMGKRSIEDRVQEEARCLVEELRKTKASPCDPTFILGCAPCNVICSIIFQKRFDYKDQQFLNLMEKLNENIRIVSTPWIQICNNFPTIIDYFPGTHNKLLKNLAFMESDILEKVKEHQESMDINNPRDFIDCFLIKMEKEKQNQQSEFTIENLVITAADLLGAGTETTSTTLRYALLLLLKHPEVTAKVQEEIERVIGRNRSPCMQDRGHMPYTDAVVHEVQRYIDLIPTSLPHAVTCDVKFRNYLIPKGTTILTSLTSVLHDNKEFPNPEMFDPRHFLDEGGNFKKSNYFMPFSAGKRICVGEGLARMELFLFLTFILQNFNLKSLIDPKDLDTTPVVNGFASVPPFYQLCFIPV
Ubiquitin carboxyl-terminal hydrolase 1 (Homo sapiens), sequence (O94782 whole entry, looked up): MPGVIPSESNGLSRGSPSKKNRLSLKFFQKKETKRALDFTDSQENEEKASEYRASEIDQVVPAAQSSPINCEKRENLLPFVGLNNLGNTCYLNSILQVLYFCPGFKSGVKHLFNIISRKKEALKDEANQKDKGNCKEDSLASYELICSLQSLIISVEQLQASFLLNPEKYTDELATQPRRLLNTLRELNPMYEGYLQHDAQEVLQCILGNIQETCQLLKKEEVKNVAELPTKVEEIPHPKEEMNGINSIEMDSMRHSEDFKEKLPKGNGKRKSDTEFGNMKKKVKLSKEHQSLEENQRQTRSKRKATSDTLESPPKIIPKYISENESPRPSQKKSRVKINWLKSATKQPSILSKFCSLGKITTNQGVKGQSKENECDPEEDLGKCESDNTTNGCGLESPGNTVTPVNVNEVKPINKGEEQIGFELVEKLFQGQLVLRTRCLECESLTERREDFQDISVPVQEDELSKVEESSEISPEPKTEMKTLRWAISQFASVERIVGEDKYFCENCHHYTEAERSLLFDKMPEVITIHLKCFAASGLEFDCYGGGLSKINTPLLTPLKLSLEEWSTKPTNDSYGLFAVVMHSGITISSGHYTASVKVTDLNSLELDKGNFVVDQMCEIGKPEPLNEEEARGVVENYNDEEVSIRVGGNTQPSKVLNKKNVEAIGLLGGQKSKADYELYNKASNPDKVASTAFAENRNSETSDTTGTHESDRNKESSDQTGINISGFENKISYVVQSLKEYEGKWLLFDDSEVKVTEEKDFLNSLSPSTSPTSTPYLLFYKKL
Cytochrome P450 2D6 (Homo sapiens), sequence (P10635 whole entry, looked up): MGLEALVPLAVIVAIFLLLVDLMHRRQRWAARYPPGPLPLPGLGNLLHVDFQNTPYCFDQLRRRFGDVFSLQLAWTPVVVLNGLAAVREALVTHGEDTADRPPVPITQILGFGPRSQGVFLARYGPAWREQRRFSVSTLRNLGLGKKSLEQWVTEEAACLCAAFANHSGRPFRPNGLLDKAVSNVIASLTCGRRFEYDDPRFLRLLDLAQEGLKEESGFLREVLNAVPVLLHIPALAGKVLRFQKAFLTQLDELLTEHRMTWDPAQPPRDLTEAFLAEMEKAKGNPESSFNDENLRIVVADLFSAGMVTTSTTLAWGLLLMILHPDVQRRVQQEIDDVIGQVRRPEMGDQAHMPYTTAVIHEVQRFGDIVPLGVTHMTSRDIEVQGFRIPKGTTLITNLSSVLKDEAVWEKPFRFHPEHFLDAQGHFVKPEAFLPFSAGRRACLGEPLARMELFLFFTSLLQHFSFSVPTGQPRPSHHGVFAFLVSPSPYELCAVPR

On to `Cc1cccc(CNc2ccnc(-c3ccccc3CN(C)C)n2)c1`, for which the Potency in experiment [1] was 11.5 µM (inactive); in experiment [3], 3.16 µM (active); in experiment [6], > 46 µM (inactive); in [9], 2.51 µM (active). The activity change, negative = inhibition in experiment [2] was -18% (inactive); in experiment [4], -18.8% (inactive); in experiment [12] it was 3.61% (inactive). Moreover, the activity, negative = inhibition in [5] is -5.22% (inactive). Besides, the Potency entry in experiment [7], in [8], in [10] and in [13] was “inactive” each time. Besides, the compound was classed as inactive in [11]. Also, the max response in experiment [12] (setting [19]) is -8.06%; in experiment [12] (setting [20]), -5.18%.

`COc1ccccc1-c1cncnc1NCc1cccc(C)c1`: the Potency in [1] is > 11.4 µM (inactive); in experiment [3], 5.01 µM (active); in experiment [14], > 46 µM (inactive); in [6], > 46 µM (inactive); in [15], 0.398 µM (active). Further, the activity change, negative = inhibition is -3.97% (inactive) in experiment [2], -21.2% (inactive) in experiment [4] and 10.8% (inactive) in [12]. Also, the activity, negative = inhibition in experiment [5] is -6.93% (inactive). Further, the Potency entry in experiment [7], in experiment [8] and in experiment [10] was “inactive” each time. The compound was classed as inactive in [11]. For the same compound, the results for the max response in experiment [12] (setting [19]) and in experiment [12] (setting [20]) were 7.88% and 19.2%, respectively.

As to `Cc1nc2cnc(N(C)C)nc2n(Cc2cccs2)c1=O`, the Potency in experiment [1] is > 11.4 µM (inactive); in experiment [3], 1.26 µM (active); in experiment [14] it was > 9.22 µM (inactive); in experiment [6], > 46 µM (inactive). Also, the activity change, negative = inhibition was -12% (inactive) in experiment [2], -7.11% (inactive) in experiment [4] and 3.99% (inactive) in experiment [12]. Further, in experiment [5], the activity, negative = inhibition is -2.49% (inactive). The Potency result in experiment [7] and in [8] was “inactive” in each case. The results for the max response in experiment [12] (setting [19]) and in experiment [12] (setting [20]) were 10.1% and 16.8%, respectively.

As to `COCCNc1ncnc2ccc(-c3ccccc3CN(C)C)cc12`, the Potency in experiment [1] was > 11.4 µM (inactive); in experiment [3], 25.1 µM (active); in [14] it was > 46 µM (inactive); in experiment [6] it was > 46 µM (inactive). The activity change, negative = inhibition was -22.6% (inactive) in experiment [2], -6.98% (inactive) in [4] and 12.3% (inactive) in [12]. Moreover, the activity, negative = inhibition in [5] was 4.88% (inactive). Also, the Potency result in experiment [7], in [16], in experiment [8] and in [13] was “inactive” throughout. Moreover, the compound was called inactive in experiment [11]. Besides, the max response in [12] (setting [19]) is 13.6%; in [12] (setting [20]) it was 25.7%.

As for `O=C(c1cc(C(F)(F)F)cc(C(F)(F)F)c1)N1CCC2(CC1)CCN(c1ncccn1)CC2`, the Potency in experiment [1] is > 11.4 µM (inactive); in [6], > 46 µM (inactive). Further, the activity change, negative = inhibition in [2] was -11.6% (inactive); in [4], 28.8% (inactive); in [12], 3.41% (inactive). The Potency entry in [3], in experiment [7] and in experiment [16] was “inactive” each time. Moreover, the activity, negative = inhibition in experiment [5] is -7.73% (inactive). The activation in experiment [17] was 1.37% (inactive). The max response came to 13.8% in experiment [12] (setting [19]) and 23.2% in experiment [12] (setting [20]).

For the compound `O=S(=O)(c1ccccc1)N1CCC[C@@]2(CCN(Cc3nccs3)C2)C1`, the Potency in experiment [1] is > 11.4 µM (inactive); in experiment [3], 15.8 µM (active); in experiment [6], > 46 µM (inactive); in [18] it was 3.16 µM (active); in experiment [9] it was 2.51 µM (active); in experiment [15] it was 7.94 µM (active). The activity change, negative = inhibition was -10.5% (inactive) in experiment [2], -1.46% (inactive) in experiment [4] and 0.281% (inactive) in experiment [12]. Moreover, in [5], the activity, negative = inhibition was -1.53% (inactive). The Potency entry in [7], in experiment [16] and in experiment [8] was “inactive” throughout. Besides, the max response in experiment [12] (setting [19]) amounted to 10.8%; in experiment [12] (setting [20]), 15.6%.
